Bioassay records: PubChem BioAssay, National Center for Advancing Translational Sciences (NCATS)
Hits are enriched below; roughly 3.2% of the tested compounds scored in any of these assays.
IL-2 act: activators of IL-2 | 360,000 tested, 0.065% active | IL-2 activation reporter assay, cell-based qHTS; stimulated with anti-CD3/CD4/CD28 beads; in transgenic mouse T cells | activation, % (series mostly up to about 46 µM); in the data active = activation above about 50%; inconclusive = mostly about 30% to 49%
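Quantitative HTS in unstimulated transgenic mouse T cells, with memory T cells as non-tolerant control and PMA/ionomycin as tolerance-bypass control. Compound pretreatment lasted 60 minutes before 18 h bead stimulation; EGFP/DsRed fluorescence read.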
BRCA1 expr up: increases BRCA1 expression; MCF7-BRCA1-FFLuc reporter, luminescence, 48 h; response scale: scaled: vehicle 0%, 10 µM genistein 100%; Potency, µM (titrated, usually from 46.1 µM), usual class: activators; 380,000 tested, 1.1% active; also: nearly all actives have a fitted effect of over 80% in size
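Activators of BRCA1 expression were detected as increased firefly luciferase luminescence in engineered MCF7 cells after 48 h compound incubation. Signals were scaled to genistein 10 microM as full activation.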
Nrf2 activator: activates Nrf2 signaling. AREc32 ARE-luciferase reporter (MCF7-derived line), luminescence, 24 h. Potency, µM (top dose mostly 46.1 µM), hits mostly activators. 410,000 tested, 0.31% active. AID 624171; also: nearly all actives have a fitted effect of over 65% in size
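For detection, Steady-Glo was added and plates sat 30 min at RT; before that, AREc32_Fluc cells grown overnight in OPTI-MEM/5% FBS had been treated with 23 nL compound for 24 hr at 37 deg C.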
A549 viability: counter-screen for Nrf2 inhibitors: cytotoxicity in A549 cells. A549 ARE-Fluc cells, CellTiter-Fluor viability, 18-24 h. Potency, µM (top dose mostly 46 µM), actives largely listed as inhibitors. 390,000 tested, 0.16% active. AID 504648
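A549 ARE-Fluc cells in 5% FBS OPTI-MEM, 5000 cells/well, rested 2 h then exposed to compounds in concentration-response for 18-24 h at 37 °C. Viability by CellTiter-Fluor fluorescence (Ex 405/Em 525) after 30 min; luciferase luminescence (BugLite, 15 min, RT) read afterwards.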
Nrf2 block: Nrf2 pathway inhibition | AID 504444 | 360,000 tested, 2.1% active | A549 ARE-Fluc reporter, luciferase luminescence, 18-24 h | Potency, µM (titrated, usually from 46 µM), hits mostly inhibitors; also: nearly all actives have a fitted effect of over 60% in size
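In this cell-based qHTS, ARE-driven firefly luciferase in A549 cells reports Nrf2 activity; the luminescent signal after BugLite lysis is the measured value, with a prior CellTiter-Fluor read for cell health.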
p53 reactivator: mutant p53 re-activation in reporter cells; H1299 p53-A138V BP100-luciferase reporter, luminescence, 24 h; Potency, µM (series often up to 92.2 µM), usual class: activators; 320,000 tested, 0.063% active; also: nearly all actives have a fitted effect of over 45% in size
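p53-null H1299 cells stably carrying temperature-sensitive p53-A138V and a BP100-luciferase reporter were pinned with compounds (4-point, 1:5 series) and held 24 hrs at 37 deg C. Luminescence was read 10 min after detection reagent.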
Of the large screens only hits and unclear results are named; the others gave an inactive call. Unless noted, calls follow the shape of the dose curve; as a rule, active = well fitted curve in the direction sought with a large enough effect; inconclusive = small, poorly fitted or top-dose-only effect, or another doubt; inactive = no such curve, though single readings can be large; an effect the other way counts as inactive or inconclusive.

COc1ccccc1C(=O)N1CCN(c2nc3cc(C)c(C)cc3cc2C#N)CC1	Nrf2 block 23µM
O=C(CSc1nccn1Cc1ccco1)Nc1ccc(OC(F)(F)F)cc1	none (no result: IL-2 act, BRCA1 expr up, Nrf2 block, p53 reactivator)
Cc1cccn2c(=O)cc(COc3cccc(NC(=O)COc4ccccc4)c3)nc12	none (no result: IL-2 act, BRCA1 expr up, Nrf2 block, p53 reactivator)
O=c1c2cn[nH]c2nc(SCc2ccc3c(c2)OCCO3)n1-c1ccccc1	Nrf2 block 21µM
Cc1cccc(OCC(=O)NNc2c3ccccc3nc3ccccc23)c1	A549 viability inconclusive, Nrf2 block inconclusive
Cc1ccccc1Nc1nc2ccccc2s1	BRCA1 expr up 3.5µM, Nrf2 block inconclusive, p53 reactivator inconclusive
COc1ccc2nc(NC(=O)Nc3ccccc3OC)sc2c1	BRCA1 expr up inconclusive, Nrf2 block inconclusive, p53 reactivator inconclusive
O=C1c2cccc3cccc(c23)C(=O)N1CCCN(C(=O)c1cccs1)c1cccc(F)c1	Nrf2 activator 3.2µM, Nrf2 block inconclusive
Cn1c(SCc2ccccc2)nnc1-c1c[nH]c2ccccc12	BRCA1 expr up 11µM
CCN(CC)c1ccc(NC(=O)CCc2c(C)nc3ncnn3c2C)c(C)c1	none (no result: IL-2 act, p53 reactivator)
Cc1ccn2c(-c3csc(NCc4ccco4)n3)c(C)nc2c1	Nrf2 block 23µM
Cc1cc(C)cc(NC(=O)CSc2oc(-c3ccco3)nc2S(=O)(=O)c2ccc(Cl)cc2)c1	A549 viability inconclusive (no result: IL-2 act, BRCA1 expr up, p53 reactivator)
Cc1n[nH]c(=S)n1/N=C/c1ccc(OCc2ccc(Cl)cc2)cc1	BRCA1 expr up 5.01µM
CC(C)C(=O)Nc1nc2ccc(S(C)(=O)=O)cc2s1	BRCA1 expr up 11µM, Nrf2 block inconclusive
CCCc1c(C)c2ccc(OCC(C)=O)cc2oc1=O	BRCA1 expr up 5.62µM, Nrf2 block inconclusive, p53 reactivator inconclusive
CCOc1ccc2cc(C(=O)c3ccccc3)c(=O)oc2c1	BRCA1 expr up 10µM, p53 reactivator inconclusive
CCCCc1nn2c(=O)cc(COC(=O)CNC(=O)COc3ccc(C)cc3)nc2s1	none (no result: IL-2 act, p53 reactivator)
O=C(CSc1nncc2ccccc12)N1CCCCC1	Nrf2 block 10.3µM, p53 reactivator inconclusive
O=[N+]([O-])c1ccccc1/C=N/NC1=NCCN1	none (no result: p53 reactivator)
CC(=O)Nc1ccc(NC(=O)C(C)c2cccc(C(=O)c3ccccc3)c2)cc1 (stereo unspecified)	none
CN(Cc1ccc(F)cc1)S(=O)(=O)c1nnc(NC(=O)c2ccccc2Cl)s1	none (no result: IL-2 act, BRCA1 expr up, p53 reactivator)
Cc1ccc(-n2nnnc2SCC(=O)N2CCc3ccccc3C2)cc1	none
O=C(COC(=O)Cn1cnc2ccccc21)Nc1ccc2c(c1)C(=O)c1ccccc1C2=O	BRCA1 expr up 8.9µM, Nrf2 block inconclusive, p53 reactivator inconclusive
COc1cc2oc3ccc(C#Cc4ccccn4)cc3c(=O)c2cc1OC	none (no result: p53 reactivator)
CCOc1ccc(NC(=O)c2c(NCc3sccc3C)sc3c2CCCCC3)cc1	none (no result: IL-2 act, BRCA1 expr up, Nrf2 block, p53 reactivator)
CCCCOC(=O)c1ccc(Nc2ncnc3nc[nH]c23)cc1	BRCA1 expr up 10µM
COc1ccc(NC(=O)CCOc2ccccc2F)cc1S(=O)(=O)N1CCCCC1	Nrf2 block 21µM
Cc1nc(-c2cccc(NC(=O)c3cccs3)c2)cs1	Nrf2 activator inconclusive
Cc1cc[n+](C)c2ccccc12	none (no result: IL-2 act, Nrf2 activator, A549 viability, Nrf2 block, p53 reactivator)
O=C1c2ccccc2C(=O)c2[nH]cnc21	p53 reactivator inconclusive
CCCC(C)C(=O)Nc1nc(C)c(-c2csc(Nc3cc(Cl)ccc3C)n2)s1 (stereo unspecified)	Nrf2 block 23µM
COc1ccc(NC(=O)C2CC(=O)N/C(=N/N=C/c3ccco3)S2)cc1 (stereo unspecified)	Nrf2 activator 2.5µM, Nrf2 block inconclusive
O=C(Cn1cc(C(=O)C2CCCCC2)c2ccccc21)Nc1ccccc1Cl	none (no result: IL-2 act, BRCA1 expr up, p53 reactivator)
